In PubChem BioAssay AID623994 (NMMLSC, 2012):
Potency and affinity values are given separately. Calls of active or inactive are those of the source.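 How the source made its calls: active means compounds whose fitted concentration for half the maximal dye retention is below 100 µM; inactive means the rest.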

Target: Multidrug resistance protein CDR2 (Candida albicans (strain SC5314 / ATCC MYA-2876)) (UniProt P78595)
Assay: CaCDR2 efflux pump inhibitors in yeast, dose response, S. cerevisiae AD1-8u, singleplex, Cherry Pick2 set (AID 623994)
Details: S. cerevisiae AD1-8u expressing CaCDR2, Nile Red efflux; series mostly up to 100 µM

Sequence of Multidrug resistance protein CDR2 (Candida albicans (strain SC5314 / ATCC MYA-2876)) (P78595 whole entry, looked up): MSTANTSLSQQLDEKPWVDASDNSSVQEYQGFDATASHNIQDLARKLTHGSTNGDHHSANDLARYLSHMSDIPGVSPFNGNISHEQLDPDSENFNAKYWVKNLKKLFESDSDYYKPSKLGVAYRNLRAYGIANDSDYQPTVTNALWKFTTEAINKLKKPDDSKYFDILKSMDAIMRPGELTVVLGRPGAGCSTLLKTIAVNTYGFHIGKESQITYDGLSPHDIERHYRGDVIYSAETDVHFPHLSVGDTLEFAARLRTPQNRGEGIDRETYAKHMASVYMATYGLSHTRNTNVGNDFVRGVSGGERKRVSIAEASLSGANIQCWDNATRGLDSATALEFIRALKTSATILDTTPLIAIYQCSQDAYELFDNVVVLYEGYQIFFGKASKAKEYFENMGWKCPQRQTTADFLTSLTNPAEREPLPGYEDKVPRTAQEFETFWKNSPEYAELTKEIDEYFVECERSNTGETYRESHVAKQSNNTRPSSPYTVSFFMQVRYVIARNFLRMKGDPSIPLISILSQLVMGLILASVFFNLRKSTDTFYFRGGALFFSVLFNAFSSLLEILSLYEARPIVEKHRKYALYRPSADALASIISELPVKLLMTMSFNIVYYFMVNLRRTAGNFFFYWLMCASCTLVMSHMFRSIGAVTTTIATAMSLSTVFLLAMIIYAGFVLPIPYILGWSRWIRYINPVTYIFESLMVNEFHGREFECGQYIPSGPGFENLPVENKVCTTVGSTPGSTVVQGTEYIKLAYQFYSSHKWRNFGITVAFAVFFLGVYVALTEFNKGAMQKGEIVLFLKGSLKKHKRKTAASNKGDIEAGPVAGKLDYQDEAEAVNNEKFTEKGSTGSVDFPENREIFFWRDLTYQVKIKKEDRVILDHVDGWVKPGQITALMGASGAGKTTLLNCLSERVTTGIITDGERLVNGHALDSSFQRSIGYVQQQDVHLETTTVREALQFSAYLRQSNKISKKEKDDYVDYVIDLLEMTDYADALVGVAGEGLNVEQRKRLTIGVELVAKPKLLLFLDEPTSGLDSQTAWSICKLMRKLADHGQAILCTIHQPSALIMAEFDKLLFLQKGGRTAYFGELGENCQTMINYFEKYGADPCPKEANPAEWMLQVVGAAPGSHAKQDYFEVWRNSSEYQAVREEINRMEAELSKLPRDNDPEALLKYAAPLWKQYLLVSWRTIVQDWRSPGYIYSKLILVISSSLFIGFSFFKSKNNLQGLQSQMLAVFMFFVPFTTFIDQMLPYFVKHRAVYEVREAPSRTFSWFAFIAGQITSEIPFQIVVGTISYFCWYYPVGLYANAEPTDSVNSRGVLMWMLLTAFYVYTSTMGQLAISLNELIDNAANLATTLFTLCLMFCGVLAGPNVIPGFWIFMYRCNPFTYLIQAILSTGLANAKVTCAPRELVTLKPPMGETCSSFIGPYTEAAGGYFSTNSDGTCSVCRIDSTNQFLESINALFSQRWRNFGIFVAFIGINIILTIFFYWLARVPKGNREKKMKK

outcome, inactive:
Nc1ccc(C(=O)OCCc2ccccc2)cc1
CC(C)C(=O)N1CCC2(CC1)Oc1ccc(Cl)cc1C(=O)C21CC(c2ccc(Cl)cc2)=NO1 (stereo not given)
COc1cc(OC)c2ccc(=O)oc2c1C(CCN1CCCCC1)c1ccc(N(C)C)cc1 (stereo not given)
O=C(NCCc1ccc(Cl)cc1)C1CCC(CNc2nc(=S)[nH]c3ccccc23)CC1 (stereo not given)
COc1ccc2c(c1)OC[C@H]1[C@H]2N2C(=O)c3ccc(C)cc3NC(=O)[C@@]2(C)[C@H]1c1ccccc1
Cc1ccc(O)c(C(=O)c2cnc3c(c2)CN(CCC(C)C)C(=O)N3)c1
Cc1ccc2c(c1)[C@H]1[C@H](CO2)[C@H](c2ccccc2)[C@]2(C)C(=O)Nc3cc(F)c(F)cc3C(=O)N12
O=C(c1ccc2c(c1)OCO2)N1CCC2(CC1)Oc1ccc(F)cc1C(=O)C21CC(c2ccc(Cl)cc2)=NO1 (stereo not given)
Cc1ccc(N2CCN(C(=O)C3CCCN(c4ncnc5c4nc4n5CCCCC4)C3)CC2)c(C)c1 (stereo not given)
N#CC(C(=O)NCc1ccccc1)c1nc2ccccc2nc1N1CCCC1 (stereo not given)
CN1Cc2cc(C(=O)c3ccccc3O)cnc2NC1=O
COc1cc(OC)c2ccc(=O)oc2c1C(CCN1CCCC(C)C1)c1ccc(N(C)C)cc1 (stereo not given)
CCCCCCCCCC[N+](C)(C)CC/C=C1/c2ccccc2Sc2ccc(Cl)cc21
COc1ccc(OC)c2sc(NC(=O)c3ccc(Br)s3)nc12
CC(C)C(=O)N1CCC2(CC1)Oc1ccc(F)cc1C(=O)C21CC(c2ccccc2)=NO1 (stereo not given)
O=C(CSc1nnc(Cc2cccs2)n1Cc1ccco1)Nc1cccc(Cl)c1
CCCCN1Cc2cc(C(=O)c3cc(F)ccc3O)cnc2NC1=O
O=C(c1ccc2c(c1)OCO2)N1CCC2(CC1)Oc1ccc(F)cc1C(=O)C21CC(c2ccccc2)=NO1 (stereo not given)
Cc1ccc(CN2C(=O)C(CC(C)C)Nc3ncnc(N4CCN(c5ccccc5)CC4)c32)cc1 (stereo not given)
COc1ccc(CN2C(=O)C(C)Nc3ncnc(N4CCN(c5ccccc5)CC4)c32)cc1 (stereo not given)
Cc1cc(C(=O)NC2CC(C)(C)Cc3c2cnn3-c2ccc(F)cc2)no1 (stereo not given)
COc1ccc(N2CCN(C(=O)C3CCCN(c4ncnc5c4nc4n5CCCCC4)C3)CC2)cc1 (stereo not given)
CC1CN(c2nc3ccccc3nc2C(C#N)C(=O)NCc2ccc3c(c2)OCO3)CC(C)O1 (stereo not given)
Cc1cc(C)c2sc(N(CCCN(C)C)C(=O)c3ccc(Br)s3)nc2c1
COc1ccc(CNC(=O)C(C#N)c2nc3ccccc3nc2N2CCN(C)CC2)cc1 (stereo not given)
COc1cccc(N2CCN(C(=O)C3CCCN(c4ncnc5c4nc4n5CCCCC4)C3)CC2)c1 (stereo not given)
Cc1ccc(C)c(N2CCN(C(=O)C3CCCN(c4ncnc5c4nc4n5CCCCC4)C3)CC2)c1 (stereo not given)
O=C(C1CCCN(c2ncnc3c2nc2n3CCCCC2)C1)N1CCN(c2ccccc2F)CC1 (stereo not given)
CCCCNC(=O)C1CCC(CNc2nc(=S)[nH]c3ccccc23)CC1 (stereo not given)
CCN(CC)CCC(c1ccc(N(C)C)cc1)c1c(OC)cc(OC)c2ccc(=O)oc12 (stereo not given)
